# Laboratory results from PubChem BioAssay.
# How the values were obtained:
# [1] = system: Human papillomavirus type 1a protein E7 (residues 44-93); assay: HPV1a E7 fragment binders on microarrays, primary screen, biochemical, small-molecule microarray, residues 44-93, 635 nm fluorescence (AID 1108); settings: small-molecule microarray binding, fluorescence 635 nm; higher = more signal;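 note: E7 fragment applied at 1 µg/mL in TBST for 1 h at 4 C; score combines spot fluorescence with its signal to noise ratio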
# [2] = modulators of HCV replicon luciferase signal, primary screen, HCV replication inhibitor project, Huh7 cells, luciferase reporter (AID 1109); settings: 48 h, higher = more signal;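 note: huh7 hepatoma cells harbouring a luciferase neomycin HCV replicon reporter; luciferase luminescence as measure of HCV replicon replication; test concentration not given here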
# [3] = target: Left-right determination factor 2 (Homo sapiens) (UniProt O00292); assay: LEFTY2 binders on small-molecule microarrays, primary screen, biochemical, small-molecule microarray, 635 nm fluorescence scan (AID 1110); settings: LEFTY2 binding, higher = more signal
# Chain of Left-right determination factor 2 (Homo sapiens) (O00292 whole entry, looked up): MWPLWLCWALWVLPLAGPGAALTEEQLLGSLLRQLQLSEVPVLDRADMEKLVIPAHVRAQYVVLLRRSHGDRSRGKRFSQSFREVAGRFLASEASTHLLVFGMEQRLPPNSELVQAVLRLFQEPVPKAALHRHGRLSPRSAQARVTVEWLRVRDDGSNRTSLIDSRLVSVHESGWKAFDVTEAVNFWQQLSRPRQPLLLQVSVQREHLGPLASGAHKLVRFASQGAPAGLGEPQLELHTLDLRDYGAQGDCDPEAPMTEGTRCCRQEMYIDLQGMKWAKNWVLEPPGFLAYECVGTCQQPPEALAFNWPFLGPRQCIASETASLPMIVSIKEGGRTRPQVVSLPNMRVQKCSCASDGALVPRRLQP
# [4] = target: Calmodulin-1 (Homo sapiens) (UniProt P0DP23); assay: CALM1 binders on microarrays, EGTA buffer, profiling panel, biochemical, small-molecule microarray, Cy5-labelled CALM1 (AID 1111); settings: Cy5-CALM1 binding fluorescence, higher = more signal;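 note: labelled calmodulin applied in Tris saline Tween buffer holding calcium plus EGTA and DTT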
# [5] = target: Calmodulin-1 (Homo sapiens) (UniProt P0DP23); assay: calcium-bound CALM1 binders on microarrays, profiling panel, artefact control for SMM control-protein annotation, biochemical, small-molecule microarray, Cy5-labelled CALM1, plus calcium (AID 1112); settings: Cy5-CALM1 binding fluorescence, higher = more signal;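 note: score merges spot fluorescence with signal to noise from triplicate slides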
# [6] = small-molecule microarray binders of probe aWnt5a, primary screen, biochemical, biotinylated probe, 635/667 nm fluorescence (AID 1113); settings: higher = more signal;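 note: score merges 667 nm fluorescence intensity with signal-to-noise per printed feature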
# [7] = small-molecule microarray binders of probe aShh, primary screen, biochemical, biotinylated probe, 635/667 nm fluorescence (AID 1114); settings: higher = more signal;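 note: probe is biotin-labelled aShh protein from a stem cell growth factor screen; measures binding of labelled protein to compounds printed on the slide; score merges feature fluorescence at 667 nm with signal-to-noise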
# [8] = small-molecule microarray binders of probe aNog, primary screen, biochemical, biotinylated probe, 635/667 nm fluorescence (AID 1115); settings: higher = more signal;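 note: probe is biotinylated aNog protein used at 0.15 µg/mL for 1 h at 4 C; z-score combines 667 nm fluorescence of each spot with its signal to noise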
# [9] = target: Torsin-1A-interacting protein 1 (Homo sapiens) (UniProt Q5JTV8); assay: LAP1 binders from COS7 cell lysate, primary screen, small-molecule microarray, 635/667 nm fluorescence (AID 1116); settings: COS7-hLAP1 lysate binding, 635 nm fluorescence, higher = more signal
# Chain of Torsin-1A-interacting protein 1 (Homo sapiens) (Q5JTV8 whole entry, looked up): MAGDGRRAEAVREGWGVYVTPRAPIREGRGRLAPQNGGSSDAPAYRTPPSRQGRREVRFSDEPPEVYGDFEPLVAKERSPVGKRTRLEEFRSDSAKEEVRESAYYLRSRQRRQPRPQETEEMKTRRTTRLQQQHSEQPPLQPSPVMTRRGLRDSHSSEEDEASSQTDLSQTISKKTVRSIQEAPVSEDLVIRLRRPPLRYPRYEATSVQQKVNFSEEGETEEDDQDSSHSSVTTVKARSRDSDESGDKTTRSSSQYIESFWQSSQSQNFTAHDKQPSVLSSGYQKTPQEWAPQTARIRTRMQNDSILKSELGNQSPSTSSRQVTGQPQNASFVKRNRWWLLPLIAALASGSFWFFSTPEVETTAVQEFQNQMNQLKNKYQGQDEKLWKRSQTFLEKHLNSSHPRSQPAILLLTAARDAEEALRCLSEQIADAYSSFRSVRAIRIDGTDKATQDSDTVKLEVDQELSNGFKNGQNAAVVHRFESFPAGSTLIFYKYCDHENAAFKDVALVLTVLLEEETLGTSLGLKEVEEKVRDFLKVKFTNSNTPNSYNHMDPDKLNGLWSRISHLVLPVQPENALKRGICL
# [10] = target: Alpha-bungarotoxin (Bungarus multicinctus) (UniProt P60615); assay: alpha-bungarotoxin binders on microarray, profiling panel, artefact control for SMM control protein annotation, biochemical, small-molecule microarray, Alexa647 label, 635/667 nm fluorescence (AID 1117); settings: alpha-BTX-A647 binding fluorescence, higher = more signal
# Chain of Alpha-bungarotoxin (Bungarus multicinctus) (P60615 whole entry, looked up): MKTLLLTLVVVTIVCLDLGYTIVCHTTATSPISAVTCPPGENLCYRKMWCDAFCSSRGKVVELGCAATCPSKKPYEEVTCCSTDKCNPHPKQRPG
SMILES,composite z-score [1],z-score [2],composite z-score [3],composite z-score [4],composite z-score [5],composite z-score [6],composite z-score [7],composite z-score [8],composite z-score [9],composite z-score [10]
NCCCCCNC(=O)[C@@H]1C[C@@H]2C(=O)NCC(=O)N2[C@@H]1c1ccc(O)cc1,1.37,0.358,1.3,0.957,0.281,-0.008,-0.138,-0.036,0.855,1.15
O=C1O[C@H](c2ccccc2)[C@H](c2ccccc2)N2[C@H]1[C@@H](C(=O)Nc1nc3ccccc3s1)[C@]1(C(=O)Nc3ccc(C#CCCO)cc31)[C@H]2c1ccc(OCCO)cc1,1.39,-1.65,0.436,1.26,0.0502,0.0927,0.184,1.15,1.07,0.753
COCCOC(=O)N1C(=O)[C@@]2(c3ccccc31)[C@H](c1ccccc1OCCO)N1[C@H](c3ccccc3)[C@H](c3ccccc3)OC(=O)[C@H]1[C@@H]2C(=O)Nc1nc2ccccc2s1,0.484,-2.52,0.531,1.24,0.375,0.0095,-0.188,0.326,0.988,1.74
O=C1O[C@H](c2ccccc2)[C@H](c2ccccc2)N2[C@H]1[C@@H](C(=O)NC[C@H](O)c1ccccc1)[C@]1(C(=O)Nc3ccccc31)[C@H]2c1ccc(OCCO)cc1,1.38,-2.05,0.119,0.475,0.245,-0.0882,-0.167,0.0821,1.5,1.33
CN1C(=O)[C@]2(Cc3ccccc3)N=C(c3ccc(OCCCO)cc3)O[C@@H]2c2ccccc21,1.46,-1.36,0.235,0.33,-0.323,0.0761,0.0469,0.849,1.3,0.51
COc1ccc(C(=O)Nc2ccc(CN3C(=O)[C@@]4(O[C@@H](CC(=O)N5CCC[C@H]5CO)[C@H]([Si](C)(C)c5ccc(OC)cc5)[C@H]4C)c4ccccc43)cc2)cc1,0.825,-2.19,1.13,0.11,-0.654,-0.0643,0.0639,-0.0503,1.01,1.12
CCCC=C(CCC)[C@@H](NS(=O)(=O)c1cccs1)c1ccc(C(=O)OC)cc1,1.37,-2.93,-0.452,1.6,0.85,0.105,0.605,1.41,0.554,1.24
[N-]=[N+]=NCc1ccccc1C[C@@]1(C(=O)NCC(O)CO)N=C(c2ccc(OCCCO)cc2)O[C@@H]1c1ccccc1N=[N+]=[N-] (stereo not given in full),1.39,-2.72,-0.124,2.21,1.02,0.149,0.156,2.11,2.18,0.842
CCCC[C@@H]1C[C@H]1[C@@H](NC(=O)c1ccco1)c1ccc(C(=O)OC)cc1,0.0703,-1.07,-0.423,0.0927,0.555,-0.027,-0.217,-0.261,-0.392,-0.335
O=C(NCc1ccccc1)[C@@]1(CCS(=O)(=O)c2ccccc2)N=C(c2ccc(OCCCO)cc2)O[C@H]1c1ccccc1,1.44,-2.25,-0.125,1.43,0.112,0.111,0.0055,-0.0597,1.32,2.03
COC(=O)[C@@]1(Cc2ccc(F)cc2)[C@H]2c3cc(C(=O)N(C)C)n(CC4CC4)c3C[C@H]2CN1C(=O)c1ccccc1,1.45,-1.14,0.0265,2.21,1.39,1.05,1.38,0.816,0.156,1.69
[N-]=[N+]=NCc1ccccc1[C@H]1OC(c2ccc(OCCCO)cc2)=N[C@@]1(Cc1ccccc1)C(=O)NCc1ccccc1,0.296,-2.19,0.0739,1.45,0.727,0.075,0.22,0.683,0.881,0.761
Cc1ccc(S[C@]2(C(=O)NCCN3CCOCC3)CC(=O)N(Cc3ccccc3)[C@@H]2c2ccc(CO)cc2I)cc1,0.0104,-3.12,-0.601,-0.318,-0.431,-0.124,-0.17,0.0323,-0.914,-1.07
C=CCC(OC(C)=O)[C@@H]1[C@@H](N(Cc2ccc(-c3cccc(C(F)(F)F)c3)o2)C(=O)Cc2ccc(F)cc2)c2cc(OCCCO)ccc2N1C(=O)Cc1ccc(OC)cc1 (stereo not given in full),-2.04,-1.36,-0.665,-0.718,-0.751,-0.18,-0.138,-0.463,-0.354,-0.167
C=CCNC(=O)[C@@H]1[C@H]2C(=O)O[C@H](c3ccccc3)[C@H](c3ccccc3)N2[C@H](c2ccc(OCCO)cc2)[C@@]12C(=O)Nc1ccc(C#CCCO)cc12,1.32,-1.36,1.28,1.44,-0.0758,0.452,2.63,2.4,2.12,1.68
C=CCN(Cc1ccccc1)C(=O)C(c1cccs1)N(CCOCCO)C(=O)/C=C\C(=O)O (stereo not given),-0.762,0.448,-2.24,-0.512,0.446,-0.256,-0.0035,-0.0712,-1.45,-1.82
CCOC(=O)C1=CCC(c2ccccc2)N(S(=O)(=O)CC[Si](C)(C)C)C1 (stereo not given),-0.312,-0.327,-0.262,-0.0436,0.0045,-0.208,-0.262,-0.338,-0.28,0.115
